From PubChem BioAssay
A selection: hits, their analogues and other compounds. The true share with any hit is near 1.5%.
VHR inh abs: blocks human VHR1 dual specificity phosphatase. 290,000 compounds, 0.52% hits. P51452. recombinant VHR phosphatase, pNPP absorbance. inhibition, % at 13.3 µM; in the data active = inhibition above about 50%
Target sequence (P51452 whole entry, looked up): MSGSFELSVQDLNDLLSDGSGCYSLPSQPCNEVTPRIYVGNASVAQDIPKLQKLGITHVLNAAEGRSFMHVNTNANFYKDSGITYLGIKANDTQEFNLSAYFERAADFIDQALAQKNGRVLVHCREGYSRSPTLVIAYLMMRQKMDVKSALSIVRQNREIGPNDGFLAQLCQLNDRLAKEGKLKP
CCHF vOTU inh-1: CCHFV vOTU protease inhibition; Pep-AMC fluorescence; inhibition, % at 11.5 µM; 370,000 compounds, 0.55% hits; AID 651958; note: 0% = vehicle wells with enzyme and 100% = no enzyme wells
SARS 3CLpro inh: SARS-CoV 3CLpro protease inhibition | 290,000 compounds, 0.14% hits | inhibition, % at 6 µM | recombinant SARS-CoV 3CLpro, quenched FRET peptide cleavage; in the data active = inhibition above about 12%
RecA intein inh: blocks M. tuberculosis RecA intein splicing; 290,000 compounds, 0.75% hits; AID 2221; inhibition, % (test concentration not listed); P9WHJ3; cell-free RecA intein splicing, fluorescence; in the data active = inhibition above about 30%;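 note: 0% = vehicle wells and 100% = reference inhibitor control wells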
CCHF vOTU inh-2: CCHFV vOTU protease inhibition, confirmation; Recombinant CCHFV vOTU, Pep-AMC fluorescence; shares compounds with CCHF vOTU inh-1; inhibition, % at 11.5 µM; 1,900 compounds, 17% hits
Starred values were filed as active, the others as inactive; · = not tested or not shown. Cut-off read from the data, not from the text of the source, unless noted: active = inhibition above about 30%; inactive = the rest.

SMILES	VHR inh abs	CCHF vOTU inh-1	SARS 3CLpro inh	RecA intein inh	CCHF vOTU inh-2
COC(=O)CCCC(=O)N1CCCC(CNS(=O)(=O)c2ccc(OC)cc2)C1 (stereo not given)	7.8	-6.7	-6.8	-1.6	·
Cc1cc2c(C(C)C)c(O)c(O)c(C=O)c2c(O)c1-c1c(C)cc2c(C(C)C)c(O)c(O)c(C=O)c2c1O	16.3	63.3*	4.9	7.3	31.0*
CCCCCCCCN1C(=O)[C@@H](CC(=O)N2CCCCC2)C[C@@]2(C(=O)OC)C1=C[C@H](C(C)C)O[C@@H]2C1CC1	·	31.6*	·	·	8.0
O=C1c2ccccc2C(=O)N1CC1=NCCc2ccccc21	31.5	39.4*	-6.8	1.7	-14.8
O=C(CCCn1c(=O)oc2ccccc21)N1CCc2ccccc2C1	14.7	34.6*	-4.2	4.9	-8.7
CN(CCCC1CCCC1)C(=O)c1cc(COc2ccc(F)c(F)c2)on1	19.7	37.8*	3.1	9.1	3.8
CC(C)(C)c1cc(=O)n(-c2ccccc2)[nH]1	-11.3	76.8*	-2.7	·	-7.4
Cn1c(Cc2cccs2)nnc1SCC(=O)Nc1ccc2cn[nH]c2c1	·	31.4*	·	·	4.5
CCOc1ccc(CCNC(=O)c2cnc(C)cn2)cc1OCC	12.5	-8.1	-0.4	-1.2	·
Cc1c(C(=O)OCC(=O)NCc2ccc3c(c2)OCO3)cccc1[N+](=O)[O-]	-1.2	3.5	3.3	-1.0	·
CNC(=O)C1CCC(=O)N1Cc1c[nH]c2ccccc12 (stereo not given)	·	7.4	·	·	·
CC(C)(C=O)C1=CC(=O)c2ccccc2C1=O	47.0	79.3*	-2.5	·	-27.4
CCN(CC)S(=O)(=O)c1ccc(NC(=O)C2CCCN(C(=O)c3ccc(Cl)cc3)C2)cc1 (stereo not given)	-3.8	7.8	-3.7	-1.4	·
Cc1ccc(CN(C(=O)C(F)(F)F)C(C(=O)NC2CCCCC2)c2ccco2)cc1 (stereo not given)	17.8	29.8*	1.8	-1.9	-6.6
O=C1OC(c2cccs2)=N/C1=C/c1ccc(-c2cccc(C(=O)O)c2)o1	3.1	16.0	4.4	·	·
Cc1csc(=O)n1CCC(=O)OCC(=O)N(C)c1c(N)n(Cc2ccccc2)c(=O)[nH]c1=O	·	-6.2	·	·	·
C=CCN1C(=O)[C@@H](CC(=O)N2CCOCC2)[C@]2(C(=O)OC)CCCCC=C12	·	-0.3	·	·	·
CN(/N=C/C=C/c1ccccc1)c1cc(=O)n(C)c(=O)[nH]1	7.6	31.6*	-2.5	11.8	15.2
CNc1ncnc2c1ncn2[C@H]1CN(CCN2CCOCC2)C[C@@H](CO)O1	·	2.3	·	·	·
COC(=O)CCCn1cc(CN2CC(N3CCN(C4CCN(C)CC4)CC3)CS2(=O)=O)nn1 (stereo not given)	·	13.7	·	·	·
O=S(=O)(Nc1nccs1)c1ccc(Br)cc1	9.5	6.7	0.6	2.2	·
O=C(COC(=O)c1ncc(Cl)c(Cl)c1Cl)NC1CCCCCC1	·	40.7*	·	0.4	7.5
CCOC(=O)c1c(CN(C)C)n(C)c2c(O)c(N=NC(N)=O)c3ccc(Br)cc3c12	-2.4	36.0*	-4.4	-0.1	12.7
Clc1ccc(-c2nnc(COc3ncnc4sccc34)o2)cc1	-1.0	-0.5	-3.6	0.2	·
Cc1ccc(C=Nc2ccc(N(C)C)cc2)o1	8.4	33.4*	4.0	-1.4	-3.7
SMILES	VHR inh abs	CCHF vOTU inh-1	SARS 3CLpro inh	RecA intein inh	CCHF vOTU inh-2
CC(=O)Nc1ccc(/C=N\NC(=O)c2cccc(S(=O)(=O)N(C)C)c2)cc1	·	6.8	·	·	·
COc1ccc(N2CCN(CCCNC(=O)COc3ccc(F)cc3)CC2)cc1	·	-5.5	·	·	·
CCOC(=O)[C@]12CCCC=C1N(Cc1ccc(OC)cc1)C(=O)[C@@H]2CC(=O)NCCc1ccccc1OC	·	5.6	·	·	·
O=C1Nc2ccccc2-n2nnnc2C1N1CCN(c2ccc(C(F)(F)F)cc2[N+](=O)[O-])CC1 (stereo not given)	·	32.4*	·	·	-5.8
COc1cc(O)c(NC(C)=O)c2nonc12	-0.9	39.5*	-3.4	5.1	-19.8
COc1cc(NC(=O)C2CC(c3c(F)cccc3Cl)=NO2)cc(OC)c1OC (stereo not given)	7.4	-0.1	3.0	·	·
CCCCCc1c(-c2ccccc2F)ncn1CCc1ccccc1OC	·	19.6	·	·	·
COc1cc2c(cc1NCc1ccccn1)oc1ccccc12	22.3	29.7*	8.0	2.0	-4.5
O=C(O)c1cc(O)c2c(c1)[C@@H]([C@H]1c3cc(C(=O)O)cc(O)c3C(=O)c3c(O[C@@H]4O[C@H](CO)[C@@H](O)[C@H](O)[C@H]4O)cccc31)c1cccc(OC3O[C@H](CO)[C@@H](O)[C@H](O)[C@H]3O)c1C2=O (stereo not given in full)	·	73.2*	·	12.8	33.2*
CCCN(c1ccccc1F)S(=O)(=O)c1c[nH]c(C(=O)OC)c1	12.9	8.7	-5.2	3.8	·
Nc1ccccc1C(=O)NNC(=O)C(=O)/C=C(\O)c1ccccc1	23.7	-1.7	-1.3	7.1	·
CCC(O)c1cnc(OCc2ccccc2)nc1OCc1ccccc1 (stereo not given)	·	13.5	·	·	·
COCCCNC(=O)Cn1c(=O)n(CC(=O)N2CCCCC2)c(=O)c2sccc21	1.9	4.0	7.0	-2.5	·
CC(C)C[C@H]1COc2cc(N3CCCC3)ccc2S(=O)(=O)N1	·	1.2	·	·	·
c1ccc2c(OCCCN3CCCCCC3)cccc2c1	20.0	-2.3	5.7	0.5	·
Cc1nn(C(=O)c2ccco2)c(C)c1Sc1ccc(Cl)cc1	1.5	6.5	2.8	0.2	·
COC(=O)CCC(=O)NC1CC(C)(C)Cc2c1cnn2-c1ccc(F)cc1 (stereo not given)	0.5	-6.3	2.9	-2.8	·
O=C(c1cccs1)N1C[C@H](O)[C@@H](n2cc(C3CC3)nn2)C[C@@H]1c1ccccc1	·	30.5*	·	·	-21.7
Cc1ccc(Cn2c(=O)oc3ccccc32)cc1	15.5	1.6	-2.3	2.0	·
CCCCOc1ccc(C(=O)N/C(=C/C=C/c2ccccc2)C(=O)NC)cc1	-11.3	31.5*	-3.4	·	-3.4
COc1cc(N)c2ncccc2c1OC	·	40.0*	·	·	3.3
C=CCNC(=S)N1CCN(Cc2ccccc2)CC1	7.3	2.6	3.8	-1.9	·
Cc1ccc(C(=O)Nc2ccc(Cl)cc2C)c(Cl)c1	12.5	10.4	3.9	4.6	·
